Records with an inconclusive call do not appear. Entries that show only a call come without a potency. Activity calls are given as the source filed them. Calls come from the whole dose curve.
Potency is the fitted concentration of half-maximal effect.

The experiment can be described thus: p53 small molecule agonists, cell-based qHTS assay with human liver microsomes: qHTS cell viability counter screen (AID 1963579). Note: nearly all actives have a fitted effect of over 45% in size. Conditions: p53RE-bla HCT-116 viability, ATP luminescence, 16 h, HLM; series mostly up to 66 µM. The text has this: National Center for Advancing Translational Sciences [NCATS]
Division of Preclinical Innovation [DPI]
U.S. Environmental Protection Agency [EPA]
National Institutes of Environmental Health Sciences [NIEHS]
National Toxicology Program [NTP]
U.S. Food and Drug Administration [FDA]
p53, a tumor suppressor protein, is activated following cellular insult, including DNA damage and other cellular stresses. The activation of p53 regulates cell fate by inducing DNA repair, cell cycle arrest, apoptosis, or cellular senescence. The activation of p53, therefore, is a good indicator of DNA damage and other cellular stresses. […] The activation of the reporter gene under culture conditions can be detected by fluorescence intensity. This cell line was used to screen the Tox21 10K compound library in the condition of presence of human liver microsomes and to identify agonists that activate the p53 signaling pathway after in vitro metabolic activation (Ooka et al., Archive of Toxicology 96:1975-1987, 2022).
Tox21 Assay Protocol Summary:
The p53RE-bla cells were dispensed at 4,000cells/3ul/well in 1536-well black-clear bottom plates. After the assay plates were incubated at 37 C, 5% CO2 incubator for 5 hours, 23 nL of compounds dissolved in DMSO, positive controls or DMSO only was transferred to the assay plate. Following compound addition, 3 uL of human liver microsomes (XenoTech, Kansas City, KS) at final concentration of 0.5 mg/mL and 1uL of B-Nicotinamide adenine dinucleotide 2'-phosphate (NADPH) at final concentration of 0.5 mg/mL were transferred to the assay plate. The plates were incubated at 37 C for 16 hours. 1 uL of LiveBLAzer detection mixture was added to each well and the plates were incubated at room temperature in the dark for 2 h. Fluorescence intensity at 460 and 530 nm emission and 405 nm excitation were measured by an Envision plate reader. For cell viability readout that measures cytotoxicity, 4 ul/well of CellTiter-Glo reagent was added into the assay plates using a Flying Reagent Dispenser. After 30 min incubation at room temperature, the luminescence intensity in the plates was measured using a ViewLux plate reader.
On to `CCCCCCCCCCCCCCCCCCOS(=O)(=O)O`, for which the Potency result was “inactive”.

`CC1=CP(=O)(c2ccccc2)CC1` (stereo not given): the Potency entry was “inactive”.

Take `CCCCCCn1c(=O)c2c(ncn2C)n(C)c1=O`: the Potency entry is “inactive”.

As to `[Cu+]`, the Potency result is “inactive”.

For `N#Cc1cscn1`, the Potency result is “inactive”.

In the case of `O=C(OCCN1CCOCC1)c1cccnc1Nc1cccc(C(F)(F)F)c1`, the Potency result is “inactive”.

For the compound `CCOC(=O)[C@H](C)O`, the Potency entry was “inactive”.

For `CN(C)CC/C=C1/c2ccccc2COc2ccc(CC(=O)O)cc21`, the Potency entry was “inactive”.

As for `CN(C(=O)CCCOc1ccc2[nH]c(=O)ccc2c1)C1CCCCC1`, the Potency entry was “inactive”.

For the compound `CCN1CCN(c2cc(-c3ccc(F)cc3)c3c(n2)CCCCCC3)CC1`, the activity change, negative = cytotoxicity was 11.2% [at 13.5 µM] (inactive).

`O=c1c2ccccc2nnn1CCl`: the Potency entry was “inactive”.

Turning to `CCCCCCCCCCCCCCCCCCO`, the Potency result was “inactive”.

`CC(C)Nc1cccnc1N1CCN(C(=O)c2cc3cc(NS(C)(=O)=O)ccc3[nH]2)CC1`: the Potency result is “inactive”.

With `Cc1ccc2ccccc2n1`, the Potency result is “inactive”.

With `CCCCCCCCCCCCCC(=O)OCC(O)CO` (stereo not given), the Potency result was “inactive”.

Consider `COC(=O)/C=C\C(=O)O`, for which the Potency result was “inactive”.

Turning to `Cc1ccc(Cl)c(OCC(O)CNC(C)(C)C)c1` (stereo not given), the Potency entry is “inactive”.

Turning to `CCCCC(CC)(CO)CO`, the Potency result was “inactive”.

Consider `CC(C)(C)NCC(O)COc1cccc2c1C[C@H](O)[C@H](O)C2` (stereo not given in full), for which the Potency result is “inactive”.

Take `O=S(=O)(c1ccccc1)c1ccc(Cl)cc1`: the Potency result was “inactive”.

In the case of `NC(=O)N(O)[C@@H]1C=C[C@H](Oc2cccc(Oc3ccc(F)cc3)c2)C1`, the Potency entry was “inactive”.

As for `CC(C)OC(=O)C(C(=O)OC(C)C)=C1SC=CS1`, the Potency result was “inactive”.

Regarding `CC(C)C[C@H](NC(=O)OCC1c2ccccc2-c2ccccc21)C(=O)O`, the Potency entry was “inactive”.

With `C[C@H](CN1CCCC1)C(=O)c1ccc(C(F)(F)F)cc1`, the Potency result was “inactive”.

Turning to `CCCC[P+](C)(CCCC)CCCC`, the Potency entry is “inactive”.

With `Cc1ccc2sc3cccc(C)c3c2c1`, the Potency entry was “inactive”.

Take `Oc1cn2c(n1)Nc1ccc(Cl)c(Cl)c1C2`: the activity change, negative = cytotoxicity was -1.56% [at 13.5 µM] (inactive).

In the case of `COc1ccc2nc(NC(=O)Nc3ccccc3)sc2c1`, the Potency entry is “inactive”.

For the compound `O=C(Nc1cccc2c(=O)cc(-c3nn[nH]n3)oc12)c1ccc(OCCCCc2ccccc2)cc1`, the Potency result was “inactive”.

Regarding `CCOC(=O)OC(C)OC1=C(C(=O)Nc2ccccn2)N(C)S(=O)(=O)c2ccccc21` (stereo not given), the Potency entry is “inactive”.

Regarding `CNC(=O)N(c1ccccc1)c1ccccc1`, the Potency result is “inactive”.

`NC(=O)CC[C@@H]1NC(=O)[C@H](Cc2ccccc2)NC(=O)[C@H](Cc2ccc(O)cc2)NC(=O)CCSSC[C@@H](C(=O)N2CCC[C@H]2C(=O)N[C@@H](CCCN=C(N)N)C(=O)NCC(N)=O)NC(=O)[C@H](CC(N)=O)NC1=O`: the Potency entry is “inactive”.

Turning to `Cc1ccc(C(=O)Oc2ccc(C(O)CNC(C)(C)C)cc2OC(=O)c2ccc(C)cc2)cc1` (stereo not given), the Potency was 397 nM (active).

For `CN(C)CCCOc1nn(Cc2ccccc2)c2ccccc12`, the Potency entry was “inactive”.

With `C=CCOc1nc(OCC=C)nc(OCC=C)n1`, the Potency entry is “inactive”.

Turning to `C=C1CC[C@H](O)C/C1=C\C=C1/CCC[C@]2(C)[C@@H]([C@H](C)CCCC(C)C)CC[C@@H]12`, the Potency entry was “inactive”.

As to `CC(C)(C)OC(=O)c1ccccc1C(=O)O`, the Potency entry was “inactive”.

Turning to `COc1cccc(O)c1O`, the Potency result was “inactive”.

Take `CCCCCCCCC(=O)Cl`: the Potency entry was “inactive”.

In the case of `COC(=O)C1CC(=O)C(C(=O)OC)CC1=O` (stereo not given), the activity change, negative = cytotoxicity was -6.82% [at 5.99 µM] (inactive).

Values taken from PubChem BioAssay (Tox21).
